This is a sample that favours compounds with a hit; in the whole collection about 3.2% have one here.
Nrf2 inh: inhibitors of Nrf2 signaling; A549 ARE-Fluc reporter, luciferase luminescence, 18-24 h; Potency, µM (series often up to 46 µM), inactives show at the top dose activity change, negative = inhibition, actives largely listed as inhibitors; 360,000 compounds, 2.1% hits; also: potency is read from the fitted curve at half-maximal effect; % is scaled to controls: 0 for no effect and ±100 for the full control effect; nearly all actives have a fitted effect of over 60% in size
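A549 ARE_Fluc cells (5000/well, 5% FBS OPTI-MEM) pre-incubated 2 h, then treated with compounds 18-24 h at 37C/5% CO2 in concentration-response. CellTiter-Fluor viability read first; BugLite luciferase luminescence after 15 min at room temperature gives Nrf2 activity.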
p53 reactivator: re-activators of mutant p53 | H1299 p53-A138V BP100-luciferase reporter, luminescence, 24 h | Potency, µM (doses to about 92.2 µM), without a hit: top-dose activity change, positive = activation, usual class: activators | 320,000 compounds, 0.063% hits; also: potency is read from the fitted curve at half-maximal effect; % of control where 0% means no effect; nearly all actives have a fitted effect of over 45% in size
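H1299 (p53-null), stable ts p53-A138V + BP100-Luc; 1000 cells/well, Opti-MEM/10% FBS; cpd 4 pt, 1:5; 24 h, 37 deg C, 5% CO2; detection reagent 10 min RT; luminescence.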
BRCA1 expr act: activators of BRCA1 expression; 380,000 compounds, 1.1% hits; MCF7-BRCA1-FFLuc reporter, luminescence, 48 h; response scale: scaled: vehicle 0%, 10 µM genistein 100%; Potency, µM (doses to about 46.1 µM), without a hit: at the top dose activation, most hits filed as activators; also: potency is read from the fitted curve at half-maximal effect; nearly all actives have a fitted effect of over 80% in size
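Reporter cells (MCF7, BRCA1 promoter-firefly luciferase) received library compounds across a concentration series for 48 h. End-point luminescence was measured and concentration-effect curves derived after normalization.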
Nrf2 activator: activators of Nrf2 (ARE) signaling. AREc32 ARE-luciferase reporter (MCF7-derived line), luminescence, 24 h. Potency, µM (top dose mostly 46.1 µM), for inactives: at the highest dose activation, hits mostly activators. 410,000 compounds, 0.31% hits. AID 624171; also: potency is read from the fitted curve at half-maximal effect; % of control where 0% means no effect; nearly all actives have a fitted effect of over 65% in size
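AREc32 cells carrying an ARE-driven firefly luciferase reporter were seeded at 1000 cells/well in OPTI-MEM with 5% FBS, then exposed to compound for 24 hr at 37 deg C. Luminescence was read with Steady-Glo after 30 min at RT.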
IL2 activator: IL-2 activation. IL-2 activation reporter assay, cell-based qHTS; stimulated with anti-CD3/CD4/CD28 beads; in transgenic mouse T cells. activation, % (series mostly up to about 46 µM). 360,000 compounds, 0.065% hits; in the data active = activation above about 50%; inconclusive = mostly about 30% to 49%; also: 0% is about no effect
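EGFP and DsRed fluorescence is measured by plate cytometry in unstimulated transgenic mouse T cells exposed to compound for 60 minutes, then stimulated 18 hours at 37 degrees C with anti-CD3/anti-CD4 beads plus anti-CD28.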
A549 tox: A549 cytotoxicity, counter-screen for Nrf2 inhibitors; A549 ARE-Fluc cells, CellTiter-Fluor viability, 18-24 h; Potency, µM (highest dose often 46 µM), for the others: at the highest dose activity change, negative = cytotoxicity, usual class: inhibitors; 390,000 compounds, 0.16% hits; AID 504648; also: potency is read from the fitted curve at half-maximal effect; % is scaled to controls: 0 for no effect and ±100 for the full control effect
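Cytotoxicity counterscreen: CellTiter-Fluor fluorescence was measured in A549 ARE_Fluc cells after 18-24 h of compound exposure in a concentration series. The subsequent BugLite luminescent read reports ARE-luciferase activity.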
Starred values were filed as active, the others as inactive; ? = inconclusive; · = no result shown; [ ] = remark or other dose. Unless noted, calls follow the shape of the dose curve; as a rule, active = well fitted curve in the direction sought with a large enough effect; inconclusive = small, poorly fitted or top-dose-only effect, or another doubt; inactive = no such curve, though single readings can be large; an effect the other way counts as inactive or inconclusive.

SMILES | Nrf2 inh | p53 reactivator | BRCA1 expr act | Nrf2 activator | IL2 activator | A549 tox
O=S(=O)(Nc1nc2ccccc2nc1NCc1ccco1)c1ccccc1 | -22% | -4% | -35% | 8% | 0 | 4%
c1ccc2oc(Cc3ccc(Cc4nc5ccccc5o4)cc3)nc2c1 | 26µM* | 4% | -55% | 0% | -2 | -18%
C/C(=N\NC(=O)c1c(Cl)cnn1C)c1cccc(NC(=O)c2ccc(C)cc2)c1 | -26% | 16% | 6.3µM* | 0% | -5 | -4%
COc1cccc2cc(CC(=O)c3cc(C)ccc3C)c(=O)oc12 | 7% | 12% | 98% | 7% | 0 | -4%
COc1ccc(N(C(=O)c2snc(C(N)=O)c2N)C(C(=O)NCc2ccccc2)c2ccc(O)cc2)cc1 (configuration not stated) | 11% | -6% | 3% | 1% | -3 | -3%
CCOC(=O)c1sc2ncn(CC(=O)Nc3ccc(C)cc3C)c(=O)c2c1C | 6%[9.27 µM] | · | 3% | 0% | · | 1%
Cc1cc(/C=C2\SC(=S)NC2=O)c(C)n1-c1ccc(O)cc1 | ? | ? | 2.2µM* | 4% | 1 | ?
COc1ccc(CCNCc2c(C(=O)O)c(C)n(Cc3cccc(Cl)c3)c2C)c(OC)c1OC | -2% | · | · | 1% | · | -2%
CCN1C(C(=O)c2ccccc2)=C(OC(=O)C(C)C)c2ccccc2S1(=O)=O | ? | · | · | 0% | · | ?
COC(=O)c1c(NC(=O)c2ccc(OC)cc2OC)sc2c1CCCCC2 | 11% | · | · | 5% | · | 3%
CCOC(=O)c1ccc(NC(=S)N2CCC(O)CC2)cc1 | ? | ? | 13µM* | 1% | -4 | 1%
Cc1c(C(=O)O)oc2ccc(S(=O)(=O)N3CCCC3)cc12 | -7% | 2% | 1% | 0% | 0 | 0%
CCc1cccc(C)c1NC(=O)c1nc2ccccc2nc1N1CCCCC1 | · | · | · | 0% | · | -3%
COc1ccc(C2C(=O)N(C3CCCCC3)CC(=O)N2CCC2=CCCCC2)cc1 (configuration not stated) | · | · | · | 1% | · | -11%
CCCCNC(=O)CCCN1C(=O)c2ccccc2Sc2ncccc21 | 16% | · | · | 1% | · | 1%
Cc1ccc(/C=C/C(=O)c2c(C)cc(C)[nH]c2=O)cc1 | · | -12% | -84% | 28% | -2 | -11%
COc1ccccc1NC(=O)CSc1nnc2c3ccccc3n(C(C)C)c2n1 | 18µM* | · | · | 0% | · | ?
O=c1c(-c2ccc(O)cc2)coc2cc(OC3OC(CO)C(O)C(O)C3O)cc(O)c12 (configuration not stated) | ? | ? | 8.9µM* | 3% | 3 | -2%
O=C(CSc1ccccc1F)Nc1ccc(N2CCOCC2)cc1 | 2% | ? | 5.6µM* | 3% | 0 | -1%
Cc1ccccc1C(=O)N1c2ncnn2C2(CCCCC2)[C@@H]2CCCC[C@@H]21 | -11% | · | · | -1% | · | -6%
COc1ccccc1NC(=O)c1ccc(S(=O)(=O)N2CCC(C)CC2)cc1 | 8.2µM* | 6% | -2% | -1% | 1 | 0%
O=C(c1ccccc1)c1ccc(N2CCOCC2)cc1 | ? | · | ? | 0% | 0 | 1%
Cc1cc(NC(=O)CCCSc2nc(-c3ccco3)cc(C(F)(F)F)n2)n(-c2ccccc2)n1 | 26µM* | -19% | -42% | 3% | 0 | -17%
COc1ccccc1C(=O)Nc1nc2ccccc2[nH]1 | ? | -13% | -45% | -2% | -1 | 2%
CS(=O)(=O)N(CC(O)CON=C1c2ccccc2-c2ccccc21)c1ccc(F)cc1 (configuration not stated) | 8.2µM* | · | -29% | 0% | -1 | -26%
CC1CCC2C(=O)N(c3ccc(Cc4ccncc4)cc3)C(=O)C2C1 (configuration not stated) | 10µM* | -4% | 3% | -1% | -5 | -14%
O=C(Nc1ccc2nccnc2c1)N1CCCCCC1 | ? | · | ? | · | · | -7%
Fc1ccc(-c2csc3[n+]2CCS3)cc1 | 16µM* | -6% | -20% | -1% | -3 | -22%
Cc1cccnc1Nc1nc(-c2ccc(O)cc2)cs1 | ? | ? | 4.5µM* | 17% | -2 | ?
O=C(CSc1nc2ncccc2o1)Nc1cccc(C(F)(F)F)c1 | ? | · | · | 7% | · | 4%

Screening data: PubChem, National Center for Advancing Translational Sciences (NCATS)
